Source: PubChem BioAssay (National Center for Advancing Translational Sciences (NCATS))
Pin1 inh – inhibitors of human Pin1; Potency, µM (highest dose often 115 µM), hits mostly inhibitors; hit rate 0.009% among 390,000; Pin1 FP peptide displacement, HiFluor488, 10 min; active = well fitted inhibition curve with a large enough effect in the polarisation, with a control signal flat, not every such curve was filed as active; inconclusive = small, poorly fitted or top-dose-only effect, or effect the other way, or a change in a side signal; inactive = no such curve, though single readings can be large or run the other way; the % refers to the polarisation
Tb PGK inh – T. brucei PGK inhibition; hit rate 0.043% among 380,000; Potency, µM (top dose mostly 57.5 µM), most hits filed as inhibitors; PGK/GAPDH coupled, Kinase-Glo luminescence, 60 min; P07378; note: nearly all actives have a fitted effect of over 60% in size
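Luminescent ATP detection (Kinase-Glo Plus) follows a 60-minute room-temperature incubation, with wells lacking PGK as controls. Buffer: 100 mM TEA (pH 7.6), 5 mM MgCl2, 0.01% Tween-20. Coupling enzyme GAPDH (100 nM final) supplies unstable 1,3-BPG in-well.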
PI5P4K alpha inh – PI5P4K alpha (human) kinase inhibition | PI5P4Kalpha enzyme, ADP-Glo luminescence, 60 min; active compounds read low | hit rate 1.2% among 330,000 | P48426 | max response, % | AID 652105; active = max response of -50% or lower; inconclusive = between -30% and -50%; inactive = -30% or higher; note: value at the top dose of about 77 µM
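Enzyme plus substrate dispensed, test compounds pinned in, then ATP (5 microM final) added. After 60 min at RT, ADP-Glo reagent 1 for 45 min and reagent 2 for 30 min preceded luminescence imaging.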
Tb PFK inh – T. brucei PFK enzyme inhibition | Potency, µM (highest dose often 57.5 µM), hits mostly inhibitors | AID 485367 | T. brucei PFK, ADP-Glo luminescence | hit rate 0.17% among 330,000; note: nearly all actives have a fitted effect of over 60% in size
Target sequence (O15648 whole entry, looked up): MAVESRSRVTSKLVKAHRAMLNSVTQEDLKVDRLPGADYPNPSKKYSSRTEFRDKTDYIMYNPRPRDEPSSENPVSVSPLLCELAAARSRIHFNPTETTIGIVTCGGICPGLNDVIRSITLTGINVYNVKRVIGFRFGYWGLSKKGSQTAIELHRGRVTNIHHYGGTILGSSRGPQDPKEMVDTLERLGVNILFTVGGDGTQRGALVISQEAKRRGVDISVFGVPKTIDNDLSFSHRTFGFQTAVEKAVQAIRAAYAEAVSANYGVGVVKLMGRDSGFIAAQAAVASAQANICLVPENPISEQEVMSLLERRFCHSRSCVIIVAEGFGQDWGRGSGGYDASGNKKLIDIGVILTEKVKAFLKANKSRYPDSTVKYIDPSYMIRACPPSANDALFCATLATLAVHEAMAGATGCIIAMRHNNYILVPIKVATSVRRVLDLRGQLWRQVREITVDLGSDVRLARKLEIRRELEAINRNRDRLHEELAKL
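PFK 1.25 nM, F6P 0.5 mM, ATP 0.1 mM, 0.1 M TEA pH 8.0, 5 mM MgCl2, 0.01% Tween20, 0.1% BSA; 45 min RT. ADP-Glo readout. qHTS titration up to 57 uM; curves fitted, compounds curve-classed.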
PI4K2A block – inhibitors of human PI4K2A | AID 1346378 | hit rate 0.13% among 420,000 | Q9BTU6 | purified PI4K2A, ADP-Glo luminescence, 1 h; active compounds read low | activity change, negative = inhibition, % at 76.9 µM; in the data active = activity change below about -50%; inconclusive = mostly about -30% to -49%
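In this quantitative HTS, ADP production by PI4K2A was quantified luminescently after 1 h at ambient temperature; 100 microM adenosine served as plate-quality control.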
A number is an active result; - = inactive; ? = inconclusive; . = not tested or not shown. This is one part of a sample in which hits are shown more often than they occur. Unless noted, calls come from the whole dose curve; as a rule, active = well fitted curve in the direction sought with a large enough effect; inconclusive = small, poorly fitted or top-dose-only effect, or another doubt; inactive = no such curve, though single readings can be large; an effect the other way counts as inactive or inconclusive.

SMILES | Pin1 inh | Tb PGK inh | PI5P4K alpha inh | Tb PFK inh | PI4K2A block
C/C(C=NNC(=O)c1cc(-c2ccc(C)c(C)c2)n[nH]1)=C/c1ccco1 | . | . | . | . | -
Fc1ccc(-c2n[nH]c(=S)n2N=Cc2ccc(OCc3ccccc3)cc2)cc1 | . | . | . | . | -
O=C(O)c1ccc(-c2nc(-c3ccccc3)cs2)cc1 | - | - | - | - | -
Cc1ccn2c(=O)nc(SCC(=O)c3ccccc3)nc2c1 | ? | - | -62 | - | -
O=c1cc(N2CCN(c3ccnc4cc(Cl)ccc34)CC2)[nH]c(=O)n1C1CCCCC1 | . | . | . | . | -
COc1cccc(Nc2n[nH]c(=S)s2)c1 | ? | - | -82 | ? | -
O=c1[nH]c(=S)[nH]cc1Oc1ccc(Cl)cc1 | - | - | - | . | -
N#Cc1ccsc1NC(=O)CSc1nnnn1-c1ccc(O)cc1 | ? | - | -61 | - | -
CC(C)(C=O)C1=CC(=O)c2ccccc2C1=O | - | - | -52 | - | -
CC1(C(=O)O)CCCN1C(=O)c1ccc(Cl)cc1Cl (stereo not given) | . | . | - | . | -
CC(C)n1c(=S)[nH]c2scc(-c3cccs3)c2c1=O | ? | - | -82.3 | - | -
O=C(CSc1nc2ccccc2c(=O)n1Cc1ccccc1)Nc1ccc(Br)cc1C(=O)O | ? | - | -75 | - | -
CN(C)C(=O)c1cccc(-c2cnc3c(NC=O)cc(-c4ccccc4N(C)C)cn23)c1 | . | . | ? | . | -
O=C(NC1=C(Nc2ccc(Cl)cc2)C(=O)c2ccccc2C1=O)c1ccccc1 | - | - | ? | - | -
O=C(O)C1Nc2c(C(F)(F)F)ccc(Cl)c2C2C=CCC12 (stereo not given) | . | - | - | - | -
C=CCn1c(SCc2ccccc2F)nc2cc(C(=O)O)ccc2c1=O | - | - | -74 | - | -
FC(F)(F)c1ccccc1Cn1ccc2ccc(-c3ccc4ccn(Cc5ccccc5C(F)(F)F)c4c3)cc21 | . | . | . | . | -
Cc1ccc(CNc2ncnc3ccc(-c4ccc5c(c4)OCO5)cc23)o1 | - | . | . | . | .
Cc1ccc(/C=C/c2nc3sc(C(=O)O)c(C)c3c(=O)[nH]2)cc1[N+](=O)[O-] | - | - | ? | - | -
C=CCn1c(SCC(=O)N(CC)C2CCS(=O)(=O)C2)nc2ccccc2c1=O (stereo not given) | - | - | - | - | -
CC(=O)c1ccc(-c2cnc3c(NC=O)cc(-c4cccc(C(=O)N(C)C)c4)cn23)cc1 | . | . | -59 | . | -
O=C(Cn1sc2ccccc2c1=O)Nc1ccc(Cl)cc1 | . | - | -82 | . | -
Cc1ccsc1C1NC(=O)c2c(sc3c2CCCC3)N1 (stereo not given) | - | - | -68 | - | -
CCC(C)(CCN1CCOCC1)N(Cc1cc2ccccc2n(C)c1=O)C(=O)C1CCCCC1 (stereo not given) | - | . | . | . | .
CC(=O)c1cc(-c2cccc(CO)c2)c(=O)n2c1CCC2 | . | . | . | . | -
SMILES | Pin1 inh | Tb PGK inh | PI5P4K alpha inh | Tb PFK inh | PI4K2A block
CC1(OC(=O)CCc2ccccc2)C(=O)C=C2C=C(c3ccc(C#N)cc3)N(Cc3ccccc3)C=C2C1=O (stereo not given) | - | - | ? | - | -
O=C(O)C1=CC(=C(c2ccc(O)c(C(=O)O)c2)c2ccc(O)c(C(=O)O)c2)C=CC1=O | . | . | . | ? | -86
Nc1nc2cc(S(=O)(=O)NC3=NCCCCC3)ccc2s1 | - | - | - | - | -
Cc1cc(/C=C(/C#N)c2nc3ccccc3[nH]2)c(C)n1-c1ccccc1C(=O)O | ? | ? | - | - | -
COc1ccc2[nH]c(C(=O)O)c(CCN3C(=O)c4ccc(C(=O)O)cc4C3=O)c2c1 | - | - | -60 | - | -
O=c1c2c(-c3ccc(Cl)cc3)csc2ncn1/N=C/c1cccc([N+](=O)[O-])c1O | ? | - | -70.7 | - | -
COc1cccc(NC(=O)C2CCC(CNS(=O)(=O)c3csc(C(N)=O)c3)CC2)c1 (stereo not given) | - | - | . | . | -66
Oc1nc(Nc2ccc(Cl)cc2Cl)sc1/C=C1\C=Nc2ccccc21 | - | - | -57 | - | -
COc1cccc(Cn2cc(COC(=O)NCCc3c[nH]c4ccccc34)nn2)c1 | . | . | . | . | -
Nc1nc(Nc2cccc(F)c2)nc(NCCO)c1[N+](=O)[O-] | - | - | -63 | - | -
O=C(c1ccccc1)c1cc2ccc(O)cc2oc1=O | - | ? | . | - | -87
O=C(CNC(=O)c1ccccc1)N[C@H](C(=O)Nc1cc(C(F)(F)F)ccc1Cl)c1ccccc1 | - | . | . | . | .
